# FBW7 activator: human FBW7 E3 ligase activation, primary screen | AlphaScreen FBW7–phospho-cyclin E peptide binding, activator screen | normalized activity (activation), % at 26.1 µM | 650,000 compounds, 0.13% hits | AID 1259310; in the data active = normalized activity above about 1.9%;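 note: purified mutant Fbw7 with reduced substrate affinity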
# GPR151 activ: human GPR151 activation; Q8TDV0; PathHunter beta-arrestin GPR151 cells, luminescence; activation, % at 11.2 µM; 650,000 compounds, 1% hits; in the data active = activation above about 4.9%;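 note: 0% = median of compound wells and 100% = cells with positive control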
# TEAD-YAP inh: TEAD-YAP interaction inhibition | 640,000 compounds, 1.4% hits | inhibition, % at 9.12 µM | AID 1259422 | HEK-TIYL cells, TEAD-Gal4/YAP UAS-luciferase luminescence; in the data active = inhibition above about 32%;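 note: 0% = median of test compound wells and 100% = reference inhibitor wells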
# MITF inh: blocks human microphthalmia-associated transcription factor; AlphaScreen MITF homodimerization, bead proximity signal; inhibition, % at 2.6 µM; 650,000 compounds, 0.91% hits; in the data active = inhibition above about 50%;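 note: 0% = vehicle wells with protein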
# Target sequence (O75030 whole entry, looked up): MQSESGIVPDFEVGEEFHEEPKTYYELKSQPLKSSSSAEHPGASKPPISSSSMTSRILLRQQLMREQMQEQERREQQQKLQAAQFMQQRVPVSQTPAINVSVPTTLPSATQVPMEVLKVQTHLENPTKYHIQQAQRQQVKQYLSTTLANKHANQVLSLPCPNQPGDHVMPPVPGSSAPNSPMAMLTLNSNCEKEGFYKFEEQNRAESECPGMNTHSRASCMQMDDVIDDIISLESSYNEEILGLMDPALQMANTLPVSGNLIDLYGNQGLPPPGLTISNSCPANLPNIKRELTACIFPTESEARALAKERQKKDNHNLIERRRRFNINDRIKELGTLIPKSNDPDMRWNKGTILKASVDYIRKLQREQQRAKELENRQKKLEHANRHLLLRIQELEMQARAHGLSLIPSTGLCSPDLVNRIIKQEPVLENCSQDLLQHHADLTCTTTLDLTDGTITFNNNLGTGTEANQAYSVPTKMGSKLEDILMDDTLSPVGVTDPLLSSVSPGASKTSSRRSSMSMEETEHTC
# GPR151 confirm: confirmation of human GPR151 activators | 6,700 tested, under 10 active | activation, % at 11.2 µM | AID 1508609 | GPR151 PathHunter beta-arrestin cells, luminescence, 90 min; % of EA-reagent control over plate median | shares compounds with GPR151 activ;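 active = mean percent activation across replicates above the confirmation screen cutoff of 4.91%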
# GPR119 counter: counter-screen for GPR151 activators: effect on human GPR119. shares compounds with GPR151 activ. GPR119 PathHunter beta-arrestin cells, luminescence, 90 min; 0 = compound-well median, 100 = enzyme-acceptor control. activation, % at 11.2 µM. 6,700 compounds, 0.3% hits. AID 1508611;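 active = mean percent activation in the counterscreen above 29.09%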;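 note: counterscreen on off-target GPR119 to flag nonselective hits from the GPR151 activator screen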
# * = called active by the depositor; . = no result given. An excerpt weighted towards active compounds, which were near 3.5% of everything screened.
SMILES,FBW7 activator,GPR151 activ,TEAD-YAP inh,MITF inh,GPR151 confirm,GPR119 counter
CCOC(=O)c1cc(CC)sc1NC(=O)c1cc([N+](=O)[O-])ccc1N1CCCCCC1,0.1,-0.3,-1.6,18.5,.,.
COc1ncc(-c2cncc(-c3cccc(O)c3)n2)c(OC)n1,-0.1,12.6*,-32.6,7.4,1.1,6.0
CC(=O)Nc1cnc2cnc(-c3ccc(C(C)C)cc3)cn12,-0.3,5.2*,8.8,15.2,-0.8,-3.9
COc1cc(C2C3=C(CCCC3=O)Nc3ccc4nc(C)ccc4c32)ccc1OC(C)=O (stereo not given),-0.1,-0.2,-2.8,-12.0,.,.
Cc1nnc(NC(=O)/C=C/c2ccc(OCc3ccccc3)cc2)s1,0.1,-0.7,-0.1,4.6,.,.
COC(=O)c1sc(NC(=O)c2ccc(OC)cc2)c(C#N)c1C,0.2,0.2,0.7,-0.5,.,.
O=C(Cn1[nH]c(=O)c2ccccc2c1=O)NCc1cccnc1,0.0,-0.1,10.3,2.1,.,.
CCOc1ccc2nc(NCCNS(=O)(=O)c3ccccc3F)c(C#N)cc2c1,0.3,-0.2,-4.8,-8.1,.,.
COc1ccc(C(O)CN2C3=NCCCN3c3ccccc32)cc1 (stereo not given),-0.1,5.1*,-2.2,-17.7,0.8,19.4
CCCN1CCN(C(=O)c2sc3ncnc(N4CCN(c5ccccc5)CC4)c3c2C)CC1,-0.1,-0.6,1.9,7.3,.,.
Cc1ccc(CN2CCN(Cc3cccc4nccnc34)CC2CCO)cc1 (stereo not given),0.4,6.7*,-4.9,-1.1,-0.4,-13.0
CCOc1ccc(-c2cccc(NC(=O)COc3ccc(C(=O)c4ccccc4)cc3)c2)nn1,0.3,7.3*,4.7,20.7,-1.2,-0.8
O=C(CNC(=O)c1cccc(F)c1)N/N=C/c1cc(I)ccc1O,-0.3,5.0*,12.4,7.9,-0.4,2.6
COc1ccc(CNC(=O)c2sc3cnccc3c2-n2cccc2)cc1,-0.1,5.2*,54.9*,4.5,1.1,2.5
C/C(=N\NC(=O)Cn1nnc(-c2ccccc2)n1)c1nonc1C,0.3,16.5*,1.4,13.5,-0.6,-13.6
CCCCCCCCCCCCCCCC(=O)SCCOP(=O)(O)OCC[N+](C)(C)C,.,5.4*,.,-2.1,2.1,15.2
O=C(NCc1ccncc1)c1ccc2cncc(-c3cc4ccccc4o3)c2n1,-0.2,-0.2,31.7,-2.6,.,.
CCOC(=O)CCn1cc(C=C2C(=O)NC(=S)NC2=O)c(-c2ccccc2)n1,-0.1,-0.8,7.3,-4.1,.,.
CCOC(=O)c1c(-c2ccccc2)csc1NC(=O)CC,0.0,0.0,-1.6,-13.7,.,.
CCN(C(=O)Cn1ncc2c1-c1cc(C)ccc1OC2)c1ccccc1F,-0.4,0.2,-15.0,-1.4,.,.
COc1cccc(C(=O)/C=C/Nc2ccc(N(C)C)cc2)c1,-0.3,-0.5,-8.8,11.1,.,.
CCC(=O)Nc1cccc(NC(=O)COc2ccc([N+](=O)[O-])cc2)c1,0.0,12.4*,3.3,7.7,-0.1,-2.2
COc1ccc(C2C(C#N)=C(N)SC(N)=C2C#N)c([N+](=O)[O-])c1OC,-0.2,-0.1,3.6,9.3,.,.
Nc1nc(SCc2cn3cc(Br)ccc3n2)n[nH]1,-0.2,7.6*,-7.8,10.0,-0.4,-6.4
O=C(Nc1ccnn1C1CCN(Cc2ccccc2F)CC1)C1CCCC1,-0.1,5.3*,-8.6,-0.4,-1.2,-16.4
SMILES,FBW7 activator,GPR151 activ,TEAD-YAP inh,MITF inh,GPR151 confirm,GPR119 counter
COc1ccc(-c2nc(NC3CC3)c3ncn(C4CCCCC4)c3n2)cc1,-0.1,-0.2,-5.1,-2.0,.,.
CCC(=O)Nc1ccc2c(c1)C(=O)N(c1cccc(C)c1C)C2=O,0.1,-1.5,10.6,-11.8,.,.
CC(C(=O)OCC(=O)Nc1ccc(SC(F)F)cc1)N1C(=O)c2ccccc2C1=O (stereo not given),0.0,5.8*,-4.0,-0.2,-0.1,-8.8
COc1ccc2cc(S(=O)(=O)NCc3ccccc3)ccc2c1,0.0,0.4,-0.1,7.4,.,.
CCCOc1ccc(-c2ccc(C(=O)O)cc2)cc1,0.0,6.3*,-22.5,7.8,-0.1,1.6
CCOC(=O)c1c(N2C(N)=C(C#N)C(c3ccc(C(C)(C)C)s3)C3=C2CCCC3=O)sc2c1CCCCC2 (stereo not given),0.5,-1.6,5.7,5.2,.,.
O=C(CCc1nnc(C2(c3ccc(Cl)cc3)CCC2)o1)NCCCc1cccnc1,0.0,-1.5,-18.4,-4.5,.,.
CC(C)(C)Cc1ccc(OCCCC(=O)Nc2cccc(C(=O)CC(=O)Nc3ccccc3Cl)c2)c(CC(C)(C)C)c1,0.3,0.4,7.6,0.3,.,.
CCN(CC)c1nc(NCc2cccc(C(F)(F)F)c2)nc(NCc2ccc3c(c2)OCO3)n1,0.1,6.4*,-6.2,6.7,0.0,-10.1
CCOC(=O)Cc1csc(=N)n1CC(=O)Nc1c(CC)cccc1CC,0.0,1.4,-1.1,-14.1,.,.
CC(C)CN1C(=O)c2cccnc2C1=O,-0.1,0.2,-0.8,20.1,.,.
O=C(CN1C(=O)CC(c2ccco2)Sc2ccccc21)Nc1ccc(F)cc1F (stereo not given),0.4,7.5*,15.1,16.4,0.9,-0.3
Cc1cc(Nc2ccc3c(c2)OCO3)nc(Nc2nc3ccccc3n2C)n1,-0.1,7.4*,0.4,-9.5,0.4,-1.3
COc1cc(Nc2ncc(C(=O)NCc3ccccc3)s2)cc(OC)c1OC,0.0,6.1*,-21.3,8.9,0.5,3.3
COC(=O)c1sc2ccccc2c1NC(=O)c1cc2ccccc2cc1OC,-0.1,-0.3,-6.7,-1.8,.,.
O=C(Nc1cc(-c2cccs2)nn1CCO)C1c2ccccc2Oc2ccccc21,-0.2,8.0*,3.8,0.4,0.4,9.3
CCOC(=O)c1ccc(NC(=O)CN2N=C(c3ccc(OC)cc3)CCC2=O)cc1,0.0,0.0,0.8,15.3,.,.
CCc1c(C)sc(NC(=S)Nc2cnccn2)c1C(=O)OC,-0.1,5.9*,-8.6,4.0,-1.0,-13.6
O=C(Nc1cccc(C(F)(F)F)c1)C1C2CC3OC(=O)C1C3C2 (stereo not given),0.1,6.3*,-2.0,0.9,0.8,15.1
COc1ccc(-c2cn3c(C(=O)N4CCc5ccccc54)csc3n2)cc1,0.0,18.6*,5.2,-7.7,0.3,-2.0
COc1ccc(C(=O)Oc2coc(CSc3nnc(NC(C)=O)s3)cc2=O)cc1,-0.2,13.1*,-3.1,-8.0,0.6,6.1
COc1cccc(-c2ccc(N3CCN(C)CC3)nc2)c1,-0.2,-3.8,13.7,-12.5,.,.
O=C(N/N=C\c1ccccc1O)c1n[nH]c([N+](=O)[O-])n1,-0.3,-0.3,-4.7,36.7,.,.
CCOC(=O)C1=C(C)N=c2s/c(=C/c3ccc(-c4ccc(Br)cc4)o3)c(=O)n2C1c1ccc(N(C)C)cc1 (stereo not given),0.1,5.5*,6.2,-7.8,0.0,-2.9
O=C(Nc1ncnc2c1CCC2)c1nc2ccccc2s1,0.8,-2.2,-27.1,5.2,.,.
CCN(CC)CCOC(=O)c1ccc(NC(=O)CNC(=O)C2CCCCC2)cc1,-0.1,5.9*,9.8,9.6,-0.2,-8.3

# Screening data (PubChem BioAssay)
